# Laboratory results taken from the supplement of paper PMC10849652.
# About 8,800 targets were measured; listed, in parts, are those with a hit and a random draw of the rest. About 0.5% of all pairs of compound and target were hits. Unmarked numbers belong to inactive results.
# Tests used:
# Assay in all cases: log2 fold change, soluble protein after heating vs DMSO (PISA); higher = thermal stabilisation; K562 lysate, 10 uM; active = over 0.2 and 3.5 SD of the protein, either way, in both replicates (recomputed)
# [1] = compound: C#Cc1cccc(Nc2ncnc3cc(OCCOC)c(OCCOC)cc23)c1 [erlotinib]
# In short: (§1)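 Log-two fold change in thermal stability relative to solvent controls is reported from duplicates. For each sample, crude K562 extract from dounce-homogenised pellets in PBS pH 7.4 with 1 mM MgCl2, at 1 mg/mL protein, was treated with 10 μM compound for 30 min. Aliquots heated for 3 min across 48°C-58°C were pooled, brought to 0.5% NP-40 at 4°C and cleared at 21,000xg for 90 min. The supernatant was quantified by TMTpro 16plex LC-MS/MS with channel sums equalised.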
# [2] = compound: C/C(=N\NC(=O)C1=CC(=CC=C1)S(=O)(=O)N2CCOCC2)/C3=C(C=CC(=C3)Cl)O
# In short: as §1
# [3] = compound: C1=CC(=CC=C1C2=NC3=C(N2)C=C(C=C3)C(=O)N)OC4=CC=C(C=C4)Cl
# In short: as §1
# [4] = compound: C1=CC2=C(C=CC(=C2)/C=C\3/C(=O)NC(=NCC4=CC=CS4)S3)N=C1
# In short: as §1
# [5] = compound: C1=CC2=NC=CN=C2C=C1/C=C/3\C(=O)NC(=O)S3
# In short: as §1
# [6] = compound: C1=CC=C(C=C1)C2=NC(=C(N2)C3=CC=NC=C3)C4=CC(=C(C=C4)Cl)O
# In short: as §1
# [7] = compound: C1=CC=C2C(=C1)C3=NNC4=CC=CC(=C43)C2=O
# In short: as §1
# [8] = compound: C1CCN(C1)C(=O)NC2=CC=CC(=C2)NC3=NC=C(C(=N3)NCCC4=CN=CN4)Br
# In short: as §1
# [9] = compound: C1CN(CCC1(CC2=CC=C(C=C2)Cl)N)C3=NC=NC4=C3C=CN4
# In short: as §1
# [10] = compound: C1COCCN1CCN2C3=CC=CC=C3N=C2NC(=O)C4=CC(=CC=C4)[N+](=O)[O-] [IRAK-1-4 Inhibitor I]
# In short: as §1
# UniProt Q15021, sequence (Q15021 whole entry, looked up): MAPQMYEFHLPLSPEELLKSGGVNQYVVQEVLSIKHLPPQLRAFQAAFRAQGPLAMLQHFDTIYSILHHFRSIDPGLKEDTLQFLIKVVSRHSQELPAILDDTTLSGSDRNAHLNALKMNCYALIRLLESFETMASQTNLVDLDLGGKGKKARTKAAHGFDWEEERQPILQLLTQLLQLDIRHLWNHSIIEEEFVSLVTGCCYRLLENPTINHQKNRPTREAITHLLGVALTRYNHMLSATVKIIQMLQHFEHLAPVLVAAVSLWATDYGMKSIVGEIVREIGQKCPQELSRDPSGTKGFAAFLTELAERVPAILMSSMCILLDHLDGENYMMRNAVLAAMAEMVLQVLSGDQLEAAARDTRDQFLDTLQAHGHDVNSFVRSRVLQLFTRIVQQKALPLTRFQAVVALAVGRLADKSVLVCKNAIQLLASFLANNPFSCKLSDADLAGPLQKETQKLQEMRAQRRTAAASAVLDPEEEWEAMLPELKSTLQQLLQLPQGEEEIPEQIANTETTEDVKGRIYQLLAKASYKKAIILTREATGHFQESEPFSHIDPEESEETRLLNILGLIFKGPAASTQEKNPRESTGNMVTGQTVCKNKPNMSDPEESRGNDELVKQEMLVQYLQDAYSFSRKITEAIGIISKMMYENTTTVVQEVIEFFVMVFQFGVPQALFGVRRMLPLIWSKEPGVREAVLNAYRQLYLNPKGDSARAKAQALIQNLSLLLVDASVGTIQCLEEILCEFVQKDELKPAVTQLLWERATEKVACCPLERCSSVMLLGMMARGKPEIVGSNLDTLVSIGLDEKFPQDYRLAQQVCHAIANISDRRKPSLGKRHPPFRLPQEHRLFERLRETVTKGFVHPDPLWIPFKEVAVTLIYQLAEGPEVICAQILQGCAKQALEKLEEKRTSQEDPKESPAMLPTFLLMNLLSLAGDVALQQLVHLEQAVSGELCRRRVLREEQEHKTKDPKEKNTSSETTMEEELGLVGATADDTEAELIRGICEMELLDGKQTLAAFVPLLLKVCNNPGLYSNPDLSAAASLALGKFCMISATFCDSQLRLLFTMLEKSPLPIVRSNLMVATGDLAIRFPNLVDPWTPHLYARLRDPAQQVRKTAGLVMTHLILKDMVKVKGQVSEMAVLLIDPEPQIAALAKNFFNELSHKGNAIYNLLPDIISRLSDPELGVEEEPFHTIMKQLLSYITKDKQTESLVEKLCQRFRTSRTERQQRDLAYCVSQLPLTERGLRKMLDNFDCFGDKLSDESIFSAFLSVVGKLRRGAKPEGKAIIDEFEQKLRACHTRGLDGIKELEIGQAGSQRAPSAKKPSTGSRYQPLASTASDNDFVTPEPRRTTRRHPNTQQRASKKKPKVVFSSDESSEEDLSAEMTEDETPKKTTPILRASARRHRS
# UniProt Q13469, sequence (Q13469 whole entry, looked up): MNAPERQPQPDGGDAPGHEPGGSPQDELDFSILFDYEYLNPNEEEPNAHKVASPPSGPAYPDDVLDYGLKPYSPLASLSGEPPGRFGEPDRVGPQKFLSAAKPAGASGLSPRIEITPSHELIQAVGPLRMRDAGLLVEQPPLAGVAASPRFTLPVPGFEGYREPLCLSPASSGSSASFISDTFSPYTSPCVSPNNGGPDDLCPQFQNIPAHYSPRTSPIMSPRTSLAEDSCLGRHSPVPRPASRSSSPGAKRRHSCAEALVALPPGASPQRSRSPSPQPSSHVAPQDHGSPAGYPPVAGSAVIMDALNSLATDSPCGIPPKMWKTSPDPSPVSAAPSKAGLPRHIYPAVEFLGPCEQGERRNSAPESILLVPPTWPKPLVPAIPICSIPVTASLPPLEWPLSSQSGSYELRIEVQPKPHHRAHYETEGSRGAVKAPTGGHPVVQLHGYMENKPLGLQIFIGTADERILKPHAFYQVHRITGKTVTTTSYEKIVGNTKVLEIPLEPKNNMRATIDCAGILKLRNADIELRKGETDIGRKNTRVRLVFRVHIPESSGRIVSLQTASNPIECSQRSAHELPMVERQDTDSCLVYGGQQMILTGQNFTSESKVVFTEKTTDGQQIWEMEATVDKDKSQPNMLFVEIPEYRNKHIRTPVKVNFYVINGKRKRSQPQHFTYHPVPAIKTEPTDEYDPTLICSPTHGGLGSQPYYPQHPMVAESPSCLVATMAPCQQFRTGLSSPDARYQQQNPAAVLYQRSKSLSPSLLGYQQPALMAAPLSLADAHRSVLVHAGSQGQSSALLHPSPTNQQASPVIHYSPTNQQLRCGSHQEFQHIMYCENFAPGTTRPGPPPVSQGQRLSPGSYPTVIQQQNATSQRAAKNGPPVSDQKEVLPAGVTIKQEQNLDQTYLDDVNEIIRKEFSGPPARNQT
# UniProt O60313, sequence (O60313 whole entry, looked up): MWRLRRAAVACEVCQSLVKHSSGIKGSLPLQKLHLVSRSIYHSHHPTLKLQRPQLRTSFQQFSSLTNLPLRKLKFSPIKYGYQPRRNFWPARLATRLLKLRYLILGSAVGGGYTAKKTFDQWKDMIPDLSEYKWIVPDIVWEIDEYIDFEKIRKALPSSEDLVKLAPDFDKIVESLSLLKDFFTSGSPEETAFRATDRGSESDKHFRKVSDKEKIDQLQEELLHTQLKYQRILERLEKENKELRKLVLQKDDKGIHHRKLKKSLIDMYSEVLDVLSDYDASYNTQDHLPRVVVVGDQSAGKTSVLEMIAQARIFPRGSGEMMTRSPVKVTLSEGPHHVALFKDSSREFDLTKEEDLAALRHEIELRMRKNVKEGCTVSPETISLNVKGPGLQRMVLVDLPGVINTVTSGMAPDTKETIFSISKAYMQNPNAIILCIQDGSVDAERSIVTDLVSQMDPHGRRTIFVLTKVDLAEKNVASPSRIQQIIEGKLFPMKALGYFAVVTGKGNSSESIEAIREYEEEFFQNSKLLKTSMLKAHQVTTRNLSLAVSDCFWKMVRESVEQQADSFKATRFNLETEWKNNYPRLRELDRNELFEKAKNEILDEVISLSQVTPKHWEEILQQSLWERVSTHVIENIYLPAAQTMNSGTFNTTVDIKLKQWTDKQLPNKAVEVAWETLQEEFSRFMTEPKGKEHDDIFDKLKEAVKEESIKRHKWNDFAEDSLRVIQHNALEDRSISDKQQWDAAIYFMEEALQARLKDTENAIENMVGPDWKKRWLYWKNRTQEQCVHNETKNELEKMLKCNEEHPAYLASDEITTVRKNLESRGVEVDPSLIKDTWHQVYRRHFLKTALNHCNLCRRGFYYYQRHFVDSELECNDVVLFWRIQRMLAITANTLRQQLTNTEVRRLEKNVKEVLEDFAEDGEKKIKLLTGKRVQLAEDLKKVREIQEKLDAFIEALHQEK
# UniProt P04150, sequence (P04150 whole entry, looked up): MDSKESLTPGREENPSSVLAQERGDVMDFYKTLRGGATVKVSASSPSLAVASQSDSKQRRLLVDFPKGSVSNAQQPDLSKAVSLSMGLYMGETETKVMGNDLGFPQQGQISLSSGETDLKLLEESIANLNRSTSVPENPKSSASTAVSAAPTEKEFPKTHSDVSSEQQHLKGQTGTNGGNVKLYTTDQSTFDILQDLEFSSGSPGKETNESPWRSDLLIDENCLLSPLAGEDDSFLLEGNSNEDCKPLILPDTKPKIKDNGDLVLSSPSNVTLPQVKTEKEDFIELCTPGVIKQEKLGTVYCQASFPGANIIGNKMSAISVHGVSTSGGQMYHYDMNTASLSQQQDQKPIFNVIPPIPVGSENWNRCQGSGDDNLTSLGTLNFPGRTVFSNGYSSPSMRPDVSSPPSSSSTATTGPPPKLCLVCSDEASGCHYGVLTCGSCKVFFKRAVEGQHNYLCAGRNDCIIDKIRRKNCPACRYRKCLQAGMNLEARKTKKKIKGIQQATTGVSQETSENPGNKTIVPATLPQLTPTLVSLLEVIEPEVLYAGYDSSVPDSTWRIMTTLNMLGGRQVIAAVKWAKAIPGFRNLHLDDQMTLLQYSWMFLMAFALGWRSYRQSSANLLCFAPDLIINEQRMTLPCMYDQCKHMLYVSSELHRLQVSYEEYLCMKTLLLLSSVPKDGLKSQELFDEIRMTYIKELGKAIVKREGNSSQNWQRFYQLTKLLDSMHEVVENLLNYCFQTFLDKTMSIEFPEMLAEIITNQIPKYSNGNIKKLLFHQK
# UniProt Q13330, sequence (Q13330 whole entry, looked up): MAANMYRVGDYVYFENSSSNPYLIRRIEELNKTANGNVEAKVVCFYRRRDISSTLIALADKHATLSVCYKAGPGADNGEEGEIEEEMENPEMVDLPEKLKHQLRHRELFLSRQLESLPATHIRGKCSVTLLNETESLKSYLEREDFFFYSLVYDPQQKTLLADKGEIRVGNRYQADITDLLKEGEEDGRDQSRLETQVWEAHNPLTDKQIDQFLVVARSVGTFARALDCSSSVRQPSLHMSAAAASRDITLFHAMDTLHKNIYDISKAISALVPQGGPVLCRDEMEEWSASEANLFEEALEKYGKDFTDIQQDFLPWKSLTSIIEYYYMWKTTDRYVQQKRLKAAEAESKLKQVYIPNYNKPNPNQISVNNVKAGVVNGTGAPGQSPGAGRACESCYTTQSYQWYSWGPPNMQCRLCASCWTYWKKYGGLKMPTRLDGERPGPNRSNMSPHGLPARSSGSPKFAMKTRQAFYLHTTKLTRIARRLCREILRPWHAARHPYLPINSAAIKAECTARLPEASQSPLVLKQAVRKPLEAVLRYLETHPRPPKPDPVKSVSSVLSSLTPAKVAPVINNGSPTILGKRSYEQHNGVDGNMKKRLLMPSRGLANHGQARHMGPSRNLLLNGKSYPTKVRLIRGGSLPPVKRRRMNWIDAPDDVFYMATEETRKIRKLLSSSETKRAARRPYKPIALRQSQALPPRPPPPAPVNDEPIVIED
# UniProt Q9NQR4, sequence (Q9NQR4 whole entry, looked up): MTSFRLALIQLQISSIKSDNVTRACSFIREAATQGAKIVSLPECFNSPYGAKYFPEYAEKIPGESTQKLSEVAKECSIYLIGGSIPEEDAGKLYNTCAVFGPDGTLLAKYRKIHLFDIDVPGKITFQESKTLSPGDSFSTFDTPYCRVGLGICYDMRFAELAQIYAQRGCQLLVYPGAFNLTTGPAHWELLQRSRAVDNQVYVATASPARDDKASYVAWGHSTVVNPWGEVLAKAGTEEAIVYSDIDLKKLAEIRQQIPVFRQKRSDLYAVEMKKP
Target,log2 fold change [1],log2 fold change [2],log2 fold change [3],log2 fold change [4],log2 fold change [5],log2 fold change [6],log2 fold change [7],log2 fold change [8],log2 fold change [9],log2 fold change [10]
NMRAL1 (UniProt Q9HBL8),0.008,0.012,-0.111,-0.011,-0.037,-0.054,0.141,0.024,0.001,-0.02
NFATC2 (UniProt Q13469),0.002,0.067,0.014,0.032,-0.016,0.002,-0.144,-0.018,-0.049,0.033
NONO (UniProt Q15233),0.021,-0.048,0,-0.006,-0.017,0.025,-0.027,0.014,0.002,0.005
NGLY1 (UniProt Q96IV0),0.022,-0.064,-0.031,-0.01,-0.009,0.009,-0.063,-0.001,-0.011,-0.024
NARS2 (UniProt Q96I59),-0.027,-0.034,-0.045,0.031,0.022,-0.021,-0.04,0.027,-0.027,-0.088
NUP210 (UniProt Q8TEM1),-0.018,-0.019,-0.049,0.036,-0.004,-0.046,-0.157,-0.008,-0.001,-0.009
NCAPD2 (UniProt Q15021),0.011,0.011,-0.005,0.032,-0.009,-0.016,-0.025,-0.007,-0.005,-0.001
NUDT4 (UniProt Q9NZJ9),-0.043,0.233,-0.022,0.07,-0.055,-0.009,0.039,0.059,0.026,-0.026
NSUN2 (UniProt Q08J23),0.004,0.04,-0.018,0.006,0.004,-0.006,-0.016,0.033,-0.018,-0.002
NPM3 (UniProt O75607),0.023,-0.047,0.034,0.019,-0.059,-0.013,0.025,-0.004,0.053,-0.028
NIT2 (UniProt Q9NQR4),-0.048,0.001,0.014,0.009,0.007,-0.03,0.032,-0.006,0.015,0.067
PAK1 (UniProt Q13153),0.043,0.018,0.01,-0.017,0.01,-0.014,0.018,0.028,0.041,-0.007
NARF (UniProt Q9UHQ1),0.005,0.006,0.042,0.007,-0.005,0.004,0.004,-0.009,-0.021,-0.009
NUP93 (UniProt Q8N1F7),0.025,0.058,-0.042,0.021,0.032,-0.022,-0.049,0.002,0.015,-0.022
PARD3 (UniProt Q8TEW0),0.1,-0.288,0.051,-0.146,-0.029,0.021,0.007,0.067,0.017,0.028
PAXBP1 (UniProt Q9Y5B6),0.019,-0.035,0.025,-0.01,0.018,0.026,-0.04,-0.022,0.029,0.013
NT5DC2 isoform 2 (UniProt Q9H857),0.027,0.008,0.068,0.03,0.505 (active),-0.059,0.04,-0.015,0.036,0.002
MTA1 (UniProt Q13330),0.006,0,0.013,0.017,-0.036,0,-0.035,0.002,-0.008,0.015
NAA38 isoform 2 (UniProt Q9BRA0),0.049,-0.065,0.013,0.019,-0.045,-0.055,0.008,-0.052,0.008,0.031
OPA1 isoform 2 (UniProt O60313),0.003,0.03,-0.078,0.024,0.01,-0.022,-0.026,-0.015,0.021,0.003
NUB1 (UniProt H7C5N1),,,,,,0.163,,,,0.183
NR3C1 isoform 3 (UniProt P04150),0.061,-0.019,-0.058,-0.075,0.09,0.044,,0.047,-0.064,-0.059
